The nature of assay [1]: NCI Yeast Anticancer Drug Screen. Data for the rad50 strain (AID 155).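 Also: 0% = growth of vehicle-only cultures of the same strain.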 As to conditions: S. cerevisiae rad50 strain growth inhibition, active compounds read high. A digest of the protocol: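 Growth of the mutant yeast was measured after compound exposure and referenced to vehicle-treated cultures.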
Assay [2] is described as follows: NCI Yeast Anticancer Drug Screen. Data for the mec2-1 strain (AID 157). The conditions noted are these: S. cerevisiae mec2-1 strain, active compounds read high. The essentials:
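Strain: mec2-1 (DNA repair/cell cycle alteration). Compound exposure, then growth measured; inhibition expressed relative to vehicle.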

The nature of assay [3]: NCI Yeast Anticancer Drug Screen. Data for the sgs1 mgt1 strain (AID 161).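 Also: 0% = growth of cultures given vehicle only.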 The conditions noted are these: S. cerevisiae sgs1 mgt1 strain, active compounds read high. The essentials:
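Test agents were incubated with a DNA-repair-mutant yeast strain. Growth was then read and compared against vehicle-treated controls.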

Assay [4] can be described thus: NCI Yeast Anticancer Drug Screen. Data for the cln2 rad14 strain (AID 165).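 Also: 0% = growth equal to vehicle treated cultures.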 The conditions noted are these: S. cerevisiae cln2 rad14 strain, active compounds read high. The essentials:
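Compounds are applied to the cln2 rad14 yeast strain, and growth is then compared with that of vehicle-treated cultures to give inhibition.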

Assay [5] can be described thus: NCI Yeast Anticancer Drug Screen. Data for the bub3 strain (AID 167). The conditions noted are these: S. cerevisiae bub3 mutant strain, active compounds read high. The essentials:
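Whole-cell yeast assay. The mutant strain was incubated with compounds, and growth inhibition was determined by comparison with vehicle-treated cells.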

Assay [6] in a line: NCI Yeast Anticancer Drug Screen. Data for the mlh1 rad18 strain (AID 175). The conditions noted are these: S. cerevisiae mlh1 rad18 strain growth inhibition, active compounds read high. The essentials: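 Read-out is yeast growth inhibition, calculated against vehicle-only controls. The compound was applied to a strain engineered with DNA damage repair alterations.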
Where [7] appears, read: at 5.0 µM (retest, dose inferred, filed as 0.5).
Setting [8] is: at 50.0 µM (retest, dose inferred, filed as 5.0).

Compounds without any hit were thinned out: in the full panel of roughly 79,000, 15% have a hit. Unmarked numbers belong to inactive results. Activity calls are given as the source filed them. Rule as the data show it: active = growth inhibition above about 70%; inactive = the rest.

Turning to `[Pt].c1ccc([PH+](c2ccccc2)c2ccccc2)cc1.c1ccc([PH+](c2ccccc2)c2ccccc2)cc1.c1ccc([PH+](c2ccccc2)c2ccccc2)cc1.c1ccc([PH+](c2ccccc2)c2ccccc2)cc1`, the growth inhibition is 31% in assay [1] (setting [7]); 62% in assay [1] (setting [8]); 68.5% in assay [1] (at 50.0 µM); 27% in assay [2] (setting [7]); 61% in assay [2] (setting [8]); 42.7% in assay [2] (at 50.0 µM). Further, the growth inhibition is 40% in assay [3] (setting [7]); 82% (active) in assay [3] (setting [8]); 62.3% in assay [3] (at 50.0 µM); 49% in assay [4] (setting [7]); 55% in assay [4] (setting [8]); 64% in assay [4] (at 50.0 µM). Besides, the growth inhibition in assay [5] (setting [7]) is 42%; in assay [5] (setting [8]), 54%; in assay [5] (at 50.0 µM), 62.5%; in assay [6] (setting [7]), 27%; in assay [6] (setting [8]), 86% (active); in assay [6] (at 50.0 µM), 41.5%.
Regarding `CN1C(=O)C2(C)SSC1(C)C(=O)N2C`, the growth inhibition in assay [1] (setting [7]) is 45%; in assay [1] (setting [8]) it was 95% (active); in assay [1] (at 50.0 µM) it was 97.2% (active); in assay [2] (setting [7]), 27%; in assay [2] (setting [8]) it was 95% (active); in assay [2] (at 50.0 µM), 93.8% (active). Moreover, the growth inhibition is 43% in assay [3] (setting [7]); 96% (active) in assay [3] (setting [8]); 97.5% (active) in assay [3] (at 50.0 µM); 10% in assay [4] (setting [7]); 85% (active) in assay [4] (setting [8]); 87.7% (active) in assay [4] (at 50.0 µM). For the same compound, the growth inhibition is 17% in assay [5] (setting [7]); 93% (active) in assay [5] (setting [8]); 95.5% (active) in assay [5] (at 50.0 µM); 57% in assay [6] (setting [7]); 97% (active) in assay [6] (setting [8]); 98.6% (active) in assay [6] (at 50.0 µM).
For the compound `O=C1C=CC(=O)C(Cl)=C1`, the growth inhibition was 10% in assay [1] (setting [7]); 96% (active) in assay [1] (setting [8]); 92.2% (active) in assay [1] (at 50.0 µM); 3% in assay [2] (setting [7]); 73% (active) in assay [2] (setting [8]); 96% (active) in assay [2] (at 50.0 µM). Moreover, the growth inhibition was 10% in assay [3] (setting [7]); 98% (active) in assay [3] (setting [8]); 96.2% (active) in assay [3] (at 50.0 µM); 6% in assay [4] (setting [7]); 56% in assay [4] (setting [8]); 91.4% (active) in assay [4] (at 50.0 µM). Also, the growth inhibition is 16% in assay [5] (setting [7]); 97% (active) in assay [5] (setting [8]); 95% (active) in assay [5] (at 50.0 µM); 5% in assay [6] (setting [7]); 98% (active) in assay [6] (setting [8]); 95.5% (active) in assay [6] (at 50.0 µM).
As for `CCNC(=O)OOC(C)(C)C`, the growth inhibition in assay [1] (setting [7]) is 16%; in assay [1] (setting [8]), 93% (active); in assay [1] (at 50.0 µM), 74.7% (active); in assay [2] (setting [7]), 6%; in assay [2] (setting [8]) it was 83% (active); in assay [2] (at 50.0 µM) it was 19.7%. For the same compound, the growth inhibition in assay [3] (setting [7]) was 4%; in assay [3] (setting [8]), 94% (active); in assay [3] (at 50.0 µM), -5.55%; in assay [4] (setting [7]), -2%; in assay [4] (setting [8]) it was 77% (active); in assay [4] (at 50.0 µM), -17.8%. Further, the growth inhibition in assay [5] (setting [7]) was -2%; in assay [5] (setting [8]), 72% (active); in assay [5] (at 50.0 µM), 1.45%; in assay [6] (setting [7]) it was 19%; in assay [6] (setting [8]), 96% (active); in assay [6] (at 50.0 µM) it was 21.7%.
For `CCC[CH2][Sn]1([CH2]CCC)[O]C(=O)c2cccnc2[S]1`, the growth inhibition in assay [1] (setting [7]) is 40%; in assay [1] (setting [8]) it was 95% (active); in assay [1] (at 50.0 µM), 78.4% (active); in assay [2] (setting [7]), 38%; in assay [2] (setting [8]), 97% (active); in assay [2] (at 50.0 µM), 78.3% (active). Also, the growth inhibition in assay [3] (setting [7]) was 55%; in assay [3] (setting [8]), 97% (active); in assay [3] (at 50.0 µM), 77% (active); in assay [4] (setting [7]), 31%; in assay [4] (setting [8]) it was 94% (active); in assay [4] (at 50.0 µM) it was 62.5%. Moreover, the growth inhibition in assay [5] (setting [7]) was 44%; in assay [5] (setting [8]) it was 97% (active); in assay [5] (at 50.0 µM) it was 83.5% (active); in assay [6] (setting [7]) it was 51%; in assay [6] (setting [8]) it was 97% (active); in assay [6] (at 50.0 µM), 79.8% (active).
Turning to `OCC1N2CCC(CC2)C1(O)O` (stereo not given), the growth inhibition in assay [1] (setting [7]) is -2%; in assay [1] (setting [8]), 5%; in assay [1] (at 50.0 µM), -11.8%; in assay [2] (setting [7]) it was 2%; in assay [2] (setting [8]), -3%; in assay [2] (at 50.0 µM), -6.9%. The growth inhibition is -3% in assay [3] (setting [7]); 1% in assay [3] (setting [8]); 0.1% in assay [3] (at 50.0 µM); 2% in assay [4] (setting [7]); 2% in assay [4] (setting [8]); -16.1% in assay [4] (at 50.0 µM). Moreover, the growth inhibition in assay [5] (setting [7]) was 1%; in assay [5] (setting [8]), -4%; in assay [5] (at 50.0 µM) it was 34.5%; in assay [6] (setting [7]) it was -2%; in assay [6] (setting [8]), -4%; in assay [6] (at 50.0 µM), -12.7%.
Regarding `C1CCC(NCC2CCCO2)CC1` (stereo not given), the growth inhibition in assay [1] (setting [7]) was -12%; in assay [1] (setting [8]), 1%; in assay [1] (at 50.0 µM), 77.5% (active); in assay [2] (setting [7]), -10%; in assay [2] (setting [8]), -21%; in assay [2] (at 50.0 µM), 71% (active). Moreover, the growth inhibition in assay [3] (setting [7]) was -1%; in assay [3] (setting [8]), -9%; in assay [3] (at 50.0 µM) it was 79.5% (active); in assay [4] (setting [7]) it was 25%; in assay [4] (setting [8]), 30%; in assay [4] (at 50.0 µM), 76.3% (active). Moreover, the growth inhibition in assay [5] (setting [7]) is -2%; in assay [5] (setting [8]), 17%; in assay [5] (at 50.0 µM), 77.8% (active); in assay [6] (setting [7]) it was -4%; in assay [6] (setting [8]), -31%; in assay [6] (at 50.0 µM), 58.3%.
As to `OC1CC([CH2][Hg][I])OC([CH2][Hg][I])C1` (stereo not given), the growth inhibition in assay [1] (setting [7]) is 99% (active); in assay [1] (setting [8]) it was 98% (active); in assay [1] (at 50.0 µM) it was 92.8% (active); in assay [2] (setting [7]), 100% (active); in assay [2] (setting [8]), 99% (active); in assay [2] (at 50.0 µM) it was 97.3% (active). In addition, the growth inhibition is 99% (active) in assay [3] (setting [7]); 99% (active) in assay [3] (setting [8]); 96.5% (active) in assay [3] (at 50.0 µM); 99% (active) in assay [4] (setting [7]); 99% (active) in assay [4] (setting [8]); 97.2% (active) in assay [4] (at 50.0 µM). The growth inhibition in assay [5] (setting [7]) was 99% (active); in assay [5] (setting [8]), 99% (active); in assay [5] (at 50.0 µM) it was 98.5% (active); in assay [6] (setting [7]), 99% (active); in assay [6] (setting [8]) it was 99% (active); in assay [6] (at 50.0 µM) it was 86.2% (active).
For the compound `COC(=O)C1=C(C(=O)OC)C2(OC(C)=O)c3ccccc3-c3ccccc3C12` (stereo not given), the growth inhibition was 72% (active) in assay [1] (setting [7]); 98% (active) in assay [1] (setting [8]); 90.2% (active) in assay [1] (at 50.0 µM); 92% (active) in assay [2] (setting [7]); 99% (active) in assay [2] (setting [8]); 93.5% (active) in assay [2] (at 50.0 µM). Also, the growth inhibition in assay [3] (setting [7]) was 43%; in assay [3] (setting [8]), 98% (active); in assay [3] (at 50.0 µM), 91.6% (active); in assay [4] (setting [7]), 86% (active); in assay [4] (setting [8]) it was 99% (active); in assay [4] (at 50.0 µM) it was 89.6% (active). In addition, the growth inhibition is 92% (active) in assay [5] (setting [7]); 98% (active) in assay [5] (setting [8]); 90.2% (active) in assay [5] (at 50.0 µM); 73% (active) in assay [6] (setting [7]); 99% (active) in assay [6] (setting [8]); 91.2% (active) in assay [6] (at 50.0 µM).
Take `O=[N+]([O-])c1ccc([N+](=O)[O-])c2nsnc12`: the growth inhibition in assay [1] (setting [7]) is 98% (active); in assay [1] (setting [8]), 97% (active); in assay [1] (at 50.0 µM), 99.5% (active); in assay [2] (setting [7]), 90% (active); in assay [2] (setting [8]), 98% (active); in assay [2] (at 50.0 µM), 99.5% (active). For the same compound, the growth inhibition in assay [3] (setting [7]) was 48%; in assay [3] (setting [8]), 99% (active); in assay [3] (at 50.0 µM), 99.3% (active); in assay [4] (setting [7]), 77% (active); in assay [4] (setting [8]), 98% (active); in assay [4] (at 50.0 µM), 99.3% (active). Also, the growth inhibition in assay [5] (setting [7]) was 98% (active); in assay [5] (setting [8]), 98% (active); in assay [5] (at 50.0 µM), 99.2% (active); in assay [6] (setting [7]), 79% (active); in assay [6] (setting [8]), 97% (active); in assay [6] (at 50.0 µM) it was 99% (active).
